# According to the supplement of paper PMC13380429:
# A number with no mark means an inactive call.
# System: Vero E6 infected with SARS-CoV-2
# Assay: inhibition of SARS-CoV-2 cytopathic effect; higher = more antiviral protection, active = above 15
# Conditions: 1 nM; 48 h
row,SMILES,inhibition of SARS-CoV-2 cytopathic effect [%]
1,CCCC[C@H]1OC(=O)c2ccccc21 [butylphthalide],-2.11
2,CCN(CC)CCCCNc1ncc2cc(-c3cc(OC)cc(OC)c3)c(NC(=O)NC(C)(C)C)nc2n1,-0.74
3,C[C@H](Cc1ccc(O)c(O)c1)[C@@H](C)Cc1ccc(O)c(O)c1 [masoprocol],-3.87
4,CN=C(N)NCCC[C@H](N)C(=O)O [L-monomethylarginine],-0.78
5,O=C(Oc1ccccc1)c1ccccc1O [phenyl-salicylate],-7.58
6,Cc1nnc2ccc(-c3cccc(C(F)(F)F)c3)nn12,-0.37
7,C=CC(=O)Nc1cccc(Nc2nc(Nc3ccc(N4CCN(C(C)=O)CC4)cc3OC)ncc2C(F)(F)F)c1 [rociletinib],-0.09
8,CC(C)[C@H](O)C(=O)N[C@@H](C)C(=O)N[C@@H]1C(=O)N(C)CCc2ccccc21 [semagacestat],-0.47

# Same assay, conditions: 8.33 nM; 48 h
row,SMILES,inhibition of SARS-CoV-2 cytopathic effect [%]
1,Cc1c(C(=O)NN2CCOCC2)nn(-c2ccc(Cl)cc2Cl)c1-c1ccc(I)cc1,1.48
2,CN(C)CCn1cc(S(=O)(=O)c2cccc(F)c2)c2cccnc21,5.65
3,CCOC(=O)c1ccccc1OC(N)=O [ethyl-2-(carbamoyloxy)benzoate],-7.77
4,O=C(O)Cc1sc(-c2ccccc2)nc1-c1ccc(Cl)cc1 [fentiazac],-2.64
5,O.O.O.O.O=C([O-])CC(O)(CC(=O)[O-])C(=O)[O-].[Li+].[Li+].[Li+] [lithium-citrate],-0.51
6,COc1ccnc2[nH]cc(C(=O)C(=O)N3CCN(C(=O)c4ccccc4)C[C@H]3C)c12,-1.88
7,Cc1cc(SCc2sc(-c3ccc(C(F)(F)F)c(F)c3)nc2C)ccc1OCC(=O)O,1.12
8,CCC(=O)[C@@]1(C)[C@H](C)C[C@H]2[C@@H]3CCC4=CC(=O)C=C[C@]4(C)[C@H]3[C@@H](O)C[C@@]21C [rimexolone],-0.66
9,Cn1ccc2cc(NC(=O)Nc3cccnc3)ccc21,-2.46
10,C[S+](CC[C@H](N)C(=O)O)C[C@H]1O[C@@H](n2cnc3c(N)ncnc32)[C@H](O)[C@@H]1O (stereo partly specified) [ademetionine],-1.8
11,CCN(CC)C(=O)[C@@]1(c2ccccc2)C[C@H]1CN [milnacipran],-3.38
12,COc1cc2c(Oc3ccc(NC(=O)C4(C(=O)Nc5ccc(F)cc5)CC4)cc3F)ccnc2cc1OCCCN1CCOCC1 [foretinib],-1.17
13,O=c1sn(-c2cccc3ccccc23)c(=O)n1Cc1ccccc1 [tideglusib],-1.6
14,CCC(=O)N1CCOc2c(cc(-c3ccc(OC)c(OC)c3)cc2OC[C@H]2CCCN(C)C2)C1,8.72
15,COCC1(CO)C(=O)C2CCN1CC2 (stereo unspecified),-1.26
16,C[C@@H]1CC[C@@]2(OC1)O[C@H]1C[C@H]3[C@@H]4CC=C5C[C@@H](O[C@@H]6O[C@H](CO)[C@@H](O[C@@H]7O[C@@H](C)[C@H](O)[C@@H](O)[C@H]7O)[C@H](O)[C@H]6O[C@@H]6O[C@@H](C)[C@H](O)[C@@H](O)[C@H]6O)CC[C@]5(C)[C@H]4CC[C@]3(C)[C@H]1[C@@H]2C [dioscin],0.88
17,CS(=O)(=O)c1cc(F)cc2c3c(n(Cc4ccc(Cl)cc4)c12)[C@@H](CC(=O)O)CC3 [laropiprant],-3
18,CCC(=O)NS(=O)(=O)c1ccc(-c2c(-c3ccccc3)noc2C)cc1 [parecoxib],0.02
19,C[C@H](CCC(=O)O)[C@H]1CC[C@H]2[C@@H]3CC[C@@H]4C[C@H](O)CC[C@]4(C)[C@H]3CC[C@]12C [lithocholic-acid],0.93
20,CCOc1cn(-c2ccc(F)cc2C)nc1C(=O)Nc1ccc(Oc2ccnc3cc(OC)c(OC)cc23)c(F)c1,-1.4
21,CCC(C/C=C/c1ccccc1)(c1ccccc1)N(C)CC1CC1 (stereo unspecified) [igmesine],0.01
22,c1ccc2c(c1)[I+]c1ccccc1-2 [diphenyleneiodonium],1.31
23,Cc1c(C(=O)N2CCOc3ccc(-c4ccc(N)nc4)cc3C2)ccc(S(C)(=O)=O)c1F,1.25
